Screens (PubChem BioAssay)
An excerpt weighted towards active compounds, which were near 1.7% of everything screened.
GLP1R inv ag – GLP-1 receptor (human) inverse agonism; AID 624417; 410,000 compounds, 1.6% hits; P43220; Potency, µM (highest dose often 38.3 µM), most hits filed as inhibitors; HEK293 GLP-1R CRE-luciferase, luminescence, 24 h; GLP-1R form is constitutively active; note: nearly all actives have a fitted effect of over 55% in size
Target sequence (P43220 whole entry, looked up): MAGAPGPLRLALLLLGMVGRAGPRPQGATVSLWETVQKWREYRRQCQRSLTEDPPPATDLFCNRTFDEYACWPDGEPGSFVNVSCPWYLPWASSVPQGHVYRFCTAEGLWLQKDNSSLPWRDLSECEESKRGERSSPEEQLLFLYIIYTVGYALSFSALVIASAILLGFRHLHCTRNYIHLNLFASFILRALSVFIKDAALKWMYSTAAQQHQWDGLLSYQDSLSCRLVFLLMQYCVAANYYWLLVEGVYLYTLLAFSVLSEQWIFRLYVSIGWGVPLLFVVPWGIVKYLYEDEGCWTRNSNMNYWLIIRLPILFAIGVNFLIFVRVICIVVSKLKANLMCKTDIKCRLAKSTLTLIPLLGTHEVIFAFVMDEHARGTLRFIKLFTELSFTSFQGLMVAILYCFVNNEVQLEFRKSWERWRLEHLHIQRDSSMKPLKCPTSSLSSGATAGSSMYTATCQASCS
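Assay principle: reduced luminescence from a cAMP-responsive reporter in HEK293 cells co-expressing a constitutively active GLP-1R. Conditions: 24 hr compound incubation, 37 deg C, 5% CO2.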
GLP1R ag – activates the human GLP-1 receptor | HEK293 GLP-1R CRE-luciferase, luminescence, 4-6 h; cells express a hypersensitive GLP-1R form | Potency, µM (titrated, usually from 45.6 µM), actives largely listed as activators | 380,000 compounds, 0.007% hits | AID 624172
LDHA inh – blocks human lactate dehydrogenase A. purified LDHA, NADH/diaphorase-resazurin fluorescence; stronger effect = lower value. activity change, % (values are at about 110 or 230 µM). 480,000 compounds, 0.15% hits. AID 1347041; in the data active = activity change below about -30%; inconclusive = mostly about -25% to -30%
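Remaining NADH was detected by diaphorase (0.133 mg/mL) converting 37 µM resazurin to fluorescent resorufin, read at 0 and 20 minutes. The preceding 5-minute room-temperature reaction used 2 nM LDHA, 0.2 mM sodium pyruvate and 0.06 mM NADH at pH 7.4.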
PTHR1 ag – agonists of human PTHR1 parathyroid hormone receptor; Q03431; HEK293 GP2 PTHR1 cells, GloSensor cAMP luminescence, 1 h; Potency, µM (highest dose often 115 µM), hits mostly activators; 410,000 compounds, 0.075% hits; note: nearly all actives have a fitted effect of over 55% in size
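HEK-293-derived GP2 cells expressing PTHR1 and a GloSensor cAMP reporter, 3,000/well, plated overnight, given luciferin plus IBMX (each 0.5 mM as added) for 1 h at 37 °C, then compound for 1 h at 37 °C. Luminescence was read after 15 min at room temperature.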
mIDH1 inhibitor – blocks human mutant IDH1 R132H enzyme; Potency, µM (doses to about 76.6 µM), actives largely listed as inhibitors; 390,000 compounds, 0.093% hits; IDH1-R132H enzyme, NADPH consumption, diaphorase/resazurin fluorescence; AID 602179; O75874; note: nearly all actives have a fitted effect of over 65% in size
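IDH1-R132H (0.5 ug/mL dispensed) in pH 7.5 Tris buffer was preincubated 30 min with compound, then given a substrate mix of 0.016 mM NADPH and 2 mM alpha-KG for 80 min at room temperature; remaining NADPH was read by diaphorase/resazurin fluorescence.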
GLP1R cytotox – cytotoxic in the GLP-1 receptor inverse agonist counter-screen; HEK293 cAMP-luciferase reporter cells, luminescence, 24 h; Potency, µM (top dose mostly 38.3 µM), actives largely listed as inhibitors; 410,000 compounds, 0.13% hits; AID 624418;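 note: loss of luciferase light is scored as toxicity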
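Seeding density was 200 cells/uL; after overnight-length (12 h) culture, 23 nL compounds went on for 24 h at 37 °C. Readout used a luciferase detection reagent, luminescence taken after 12 min at room temperature.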
Of the large screens only hits and unclear results are named; the others gave an inactive call. Unless noted, calls come from the whole dose curve; as a rule, active = well fitted curve in the direction sought with a large enough effect; inconclusive = small, poorly fitted or top-dose-only effect, or another doubt; inactive = no such curve, though single readings can be large; an effect the other way counts as inactive or inconclusive.

CCCC(=O)Nc1nc(-c2ccc3c(c2)CCO3)cs1	none (no result: GLP1R inv ag, GLP1R ag, PTHR1 ag, mIDH1 inhibitor, GLP1R cytotox)
C=C[C@@]1(C)CC(=O)[C@]2(O)[C@@]3(C)[C@@H](O)CCC(C)(C)[C@@H]3[C@H](O)[C@H](OC(C)=O)[C@@]2(C)O1	GLP1R ag 1.3µM, PTHR1 ag inconclusive
COc1cc(C(=O)N(CC#N)C2CC2)cc(OC)c1C	none (no result: GLP1R inv ag, GLP1R ag, PTHR1 ag, mIDH1 inhibitor, GLP1R cytotox)
Cc1c(C(=O)OC2CCCCC2)[nH]c2c1C(=O)CC(c1ccccc1Cl)C2 (stereo unspecified)	GLP1R inv ag inconclusive (no result: GLP1R ag)
O=C1CSC(=Nc2ccc(Cl)cc2)N1Cc1ccco1	GLP1R inv ag 8.9µM
COc1cc(NC(=O)[C@@H](NC(=O)N2CCn3c2nc2ccccc23)C(C)C)cc(OC)c1	GLP1R inv ag 10µM, GLP1R cytotox inconclusive
CC(C)NC(=O)Cn1c(=O)n(-c2ccccc2)c(=O)c2sccc21	LDHA inh -41 (no result: GLP1R inv ag, GLP1R ag, PTHR1 ag, mIDH1 inhibitor, GLP1R cytotox)
CN(C)CCNC(=O)COc1ccc(C23CC4CC(CC(C4)C2)C3)cc1	GLP1R inv ag 2.8µM, GLP1R cytotox inconclusive
COc1ccccc1N1CCN(C(=O)CSc2nc3ccccc3nc2Cc2ccccc2)CC1	GLP1R inv ag 11.2µM
CC(Sc1nc2ccccc2n1C)C(=O)NCc1ccc(Cl)cc1 (stereo unspecified)	none (no result: GLP1R inv ag, GLP1R ag, PTHR1 ag, mIDH1 inhibitor, GLP1R cytotox)
CSCC[C@H](NC(=O)N1CCn2c1nc1ccccc12)C(=O)NCc1ccc(F)cc1	GLP1R inv ag inconclusive
CC(=O)N(CCCc1ccc(C(C)(C)C)cc1)CCCN(C)C	GLP1R inv ag inconclusive
O=C(Nc1ccc(F)c(F)c1F)C1CCN(c2nc3ccccc3o2)CC1	none (no result: GLP1R inv ag, GLP1R ag, PTHR1 ag, mIDH1 inhibitor, GLP1R cytotox)
Nc1nonc1-n1nnc(C(=O)N/N=C/C=C/c2ccccc2)c1CSC1=NCCS1	GLP1R inv ag 7.9µM, GLP1R cytotox inconclusive
Cc1ccc(Cl)cc1N1CCN(CC(=O)Nc2ccc(CN3CCCCC3)cc2)CC1	GLP1R inv ag 11µM, GLP1R cytotox inconclusive
CCCCn1cc(S(=O)(=O)c2ccccc2)c(=O)c2cc(CC)ccc21	none (no result: GLP1R inv ag, GLP1R ag, PTHR1 ag, mIDH1 inhibitor, GLP1R cytotox)
CNC(=O)C1CCCC1	none (no result: GLP1R inv ag, GLP1R ag, PTHR1 ag, mIDH1 inhibitor, GLP1R cytotox)
CCOCCCNc1nc2c(c(=O)n(C)c(=O)n2C)n1Cc1ccc(Cl)c(Cl)c1	none (no result: GLP1R inv ag, GLP1R ag, PTHR1 ag, mIDH1 inhibitor, GLP1R cytotox)
O=C(Nc1nnc(C2CC2)s1)c1ccc(Cl)c(S(=O)(=O)N2CCCC2)c1	none (no result: GLP1R inv ag, GLP1R ag, PTHR1 ag, mIDH1 inhibitor, GLP1R cytotox)
CCC/C(=C1/c2ccccc2C(=O)N1c1ccccc1)c1ccc2[nH]ccc2c1	GLP1R inv ag 4.5µM
CCCN(CC1CC1)C(=O)COC(=O)c1csc(NCc2ccccc2)n1	none (no result: GLP1R inv ag, GLP1R ag, PTHR1 ag, mIDH1 inhibitor, GLP1R cytotox)
CCc1ccc(C(O)c2ncc(-c3cccc(C(F)(F)F)c3)[nH]2)cc1 (stereo unspecified)	GLP1R inv ag inconclusive (no result: mIDH1 inhibitor)
Cc1nn(-c2nc3ccccc3n2Cc2ccccc2)c2c1C(=O)CC(C)(C)C2	GLP1R inv ag 2.2µM
OCCCn1c(CCCNc2nc(-c3cccc(Br)c3)cs2)nc2cc(Cl)c(N3CCCCC3)cc21	GLP1R inv ag 10µM
CCOc1ccc(NC(=O)c2nc3ccccc3nc2N2CCCCC2)cc1	none (no result: GLP1R inv ag, GLP1R ag, PTHR1 ag, mIDH1 inhibitor, GLP1R cytotox)
O=C(CSc1nc2ccccc2nc1Cc1ccc(Cl)cc1)N1CCCCC1	GLP1R inv ag 10µM (no result: GLP1R ag)
Fc1ccc(OCc2coc(-c3ccccc3)n2)c(Br)c1	none (no result: GLP1R inv ag, GLP1R ag, PTHR1 ag, mIDH1 inhibitor, GLP1R cytotox)
Cc1cc(C2=NNC(=NC3CC3)SC2)c(C)n1C1CC1	none (no result: GLP1R inv ag, GLP1R ag, PTHR1 ag, mIDH1 inhibitor, GLP1R cytotox)
COc1ccccc1N1CCN(CC(=O)Nc2ccc(CN3CCCCC3)cc2)CC1	GLP1R inv ag inconclusive, LDHA inh -46, GLP1R cytotox inconclusive
Cc1ccccc1CN1CCN(S(=O)(=O)c2ccc(Cl)s2)CC1	GLP1R inv ag 10µM
Cc1ccc(-c2nc(-c3cccs3)c(-c3cccs3)[nH]2)cc1	GLP1R inv ag inconclusive (no result: GLP1R ag)
O=C(Nc1ccc(Oc2ccccc2)nc1)C1CCN(Cc2ccccc2)CC1	GLP1R inv ag 11µM
O=C(CCCc1cccs1)NCc1ccccc1COc1ccccc1	none (no result: GLP1R inv ag, GLP1R ag, PTHR1 ag, mIDH1 inhibitor, GLP1R cytotox)
CCN1CCN(c2nc3ncn(CC(=O)Nc4ccc(F)c(C)c4)c(=O)c3s2)CC1	none (no result: GLP1R inv ag, GLP1R ag, PTHR1 ag, mIDH1 inhibitor, GLP1R cytotox)
